Compounds with a hit are over-represented: about 14% of the library has one in this group of screens.
HCV inh – blocks hepatitis C virus; AID 651820; Potency, µM (highest dose often 41.8 µM), without a hit: at the highest dose activity change, negative = inhibition, hits mostly inhibitors; 340,000 tested, 3.4% active; Huh7.5.1 HCVcc-Cre infection, luciferase reporter, 44 h; note: potency is the fitted concentration of half-maximal effect
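HCVcc-Cre virus at an moi near 0.5 was added right after compound to cells cultured 4 h from seeding (1,000 cells/well). Luciferase activity was determined 44 h later, 15 min after substrate addition at RT.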
HCMV antiviral – blocks human cytomegalovirus replication. 410,000 tested, 4.5% active. AID 1259415. HFF cells, HCMV-luciferase reporter, 72 h; stronger effect = lower value. activity change, negative = inhibition, % at 57.5 µM; in the data active = activity change below about -60%; inconclusive = no clear call, values can overlap the other calls; inactive = above about -39%
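Human foreskin fibroblasts infected with luciferase-reporter HCMV at MOI 1 PFU/cell, compounds at two doses. Luciferase measured 72 h post infection; normalized to buffer-only basal and Salinomycin (10uM) controls.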
LASV entry inh – Lassa virus entry inhibition; 300,000 tested, 1.2% active; AID 540256; Lassa virus pseudotype entry inhibition, cell reporter; Potency, µM (titrated, usually from 37.9 µM), inactives show at the highest dose activity change, negative = inhibition, hits mostly inhibitors; calls by dose curve; tested in HEK293 cells; note: potency is the fitted concentration of half-maximal effect; nearly all actives have a fitted effect of over 50% in size
Pf growth 96h – P. falciparum growth inhibition at 96 hour, primary screen for plastid delayed-death inhibitors; P. falciparum luciferase reporter growth, 96 h; Potency, µM (titrated, usually from 28.7 µM), for inactives: top-dose activity change, negative = inhibition, hits mostly inhibitors; AID 504834; 320,000 tested, 6.9% active; note: potency is the fitted concentration of half-maximal effect
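Compounds incubated with erythrocytes infected by luciferase-expressing P. falciparum (2% hematocrit, 0.05% parasitemia final) for 96 hours, 37 C in 5% CO2. Growth inhibition scored as decreased luciferase luminescence.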
Pf growth 48h – inhibits P. falciparum growth in the first generation, 48 h; 310,000 tested, 5.9% active; P. falciparum luciferase growth in erythrocytes, 48 h; AID 504832; Potency, µM (doses to about 28.7 µM), for inactives: at the highest dose activity change, negative = inhibition, most hits filed as inhibitors; note: potency is the fitted concentration of half-maximal effect
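Here the parasites carry a stable luciferase gene and grow inside erythrocytes in Albumax-based RPMI medium with compound for one erythrocytic cycle. Activity is scored as loss of luminescent signal.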
Marburg entry inh – Marburg virus entry inhibition; Marburg virus pseudotyped entry inhibition, cell reporter; 300,000 tested, 1.8% active; Potency, µM (titrated, usually from 37.8 µM), for the others: at the highest dose activity change, negative = inhibition, hits mostly inhibitors; calls by dose curve; tested in HEK293 cells; note: potency is the fitted concentration of half-maximal effect
* = called active by the depositor; ? = inconclusive; nt = no result given; ! = not confirmed by another sample; [ ] = remark or other dose. Unless noted, calls come from the whole dose curve; as a rule, active = well fitted inhibition curve with a large enough effect; inconclusive = small, poorly fitted or top-dose-only effect, or another doubt; inactive = no such curve, though single readings can be large or run the other way. % is set by controls: 0 for no effect and ±100 for the full control effect.

SMILES | HCV inh | HCMV antiviral | LASV entry inh | Pf growth 96h | Pf growth 48h | Marburg entry inh
COc1ccc(OC)c(CCNC(=O)c2cc3c(-c4ccccc4F)nn(C)c3s2)c1 | nt | -90* | ? | nt | nt | ?
O=C(O)[C@@H]1CCCN1C(=O)c1ccccc1N1C(=O)[C@@H]2Cc3c([nH]c4ccccc34)C(c3cccc(Cl)c3)N2C1=O (stereo partly drawn) | 19% | 14 | nt | 10µM* | ? | nt
COc1ccc(/C=N/NC(=O)c2cccc(C(=O)N/N=C/c3ccc(OC)c(OC)c3)n2)cc1OC | 13% | ? | nt | 1% | -6% | nt
COc1ccc(S(=O)(=O)N(C)[C@H]2C[C@H]3c4cc(Oc5ccccc5C)ccc4CCN3C(=O)[C@H]2[C@H](C)O)cc1 | nt | -21 | nt | nt | nt | nt
COc1ccc(/C=C2\CCc3ccccc3C2=O)cc1Cn1cccn1 | ? | ? | ? | 0% | nt | 18µM*
COc1ccc(NC(=O)Cn2c(=O)n(CCc3ccccc3)c(=O)c3c4c(sc32)CCCC4)cc1 | nt | -13 | -15%[46.1 µM] | nt | nt | 7%[46.1 µM]
COc1cc(-c2nnc3sc(C4CCCCC4)nn23)cc(OC)c1OC | ? | nt | ? | 5.2µM* | 8.3µM* | ?
CC1CCCN(CCCNS(=O)(=O)c2cc(Br)cc3c2N(C(=O)C2CC2)CC3)C1 (stereo not drawn) | -10% | -10 | 13% | 21% | -5% | ?
CC(C)c1ccc2c(c1)-c1ccccc1S(=O)(=O)N2CC(=O)N1CCCCC1 | nt | 24 | 4%[46.1 µM] | nt | nt | ?
COc1ccc(CCN(Cc2ccccn2)C(=S)Nc2ccccc2Cl)cc1OC | -28% | 30 | ? | 13µM* | ? | -18%[46.1 µM]
C=C1CC2C3CC[C@@]4(OCOC45COCO5)[C@@]3(C)C(O)CC2[C@@]2(C)CCC(=O)C=C12 (stereo partly drawn) | ? | 20 | ? | 13µM* | 10µM* | ?
COc1ccccc1/C=C1/SC(=S)N(CCC(=O)Nc2cccnc2)C1=O | ? | -19 | nt | ? | 16% | nt
Nc1c(C(=O)C2CC2)sc2nc(-c3ccccc3)cc(C(F)(F)F)c12 | -26% | -77* | -14% | ? | -1% | ?
O=c1nc2sc3ccccc3n2c(=O)n1-c1cccc(Cl)c1 | 11µM* | nt | ? | nt | 92% | ?
C=CCN1C(=O)CC[C@@]23C1=NC(C(=O)OC)=C(C(=O)OC)[C@@H]2N(CC#CC)c1ccccc13 | nt | nt | nt | nt | nt | -20%[14.2 µM]
COc1ccc(/C=N/N(C(C)=O)c2nc(-c3ccc(C)cc3)cs2)cc1 | -10% | -31 | ? | ? | ? | ?
CN(C)c1ccc(CNc2nc(-c3ccco3)nn2S(=O)(=O)c2ccc(Cl)cc2)cc1 | nt | 76 | 3%[46.1 µM] | nt | nt | ?
O=C(CCN1C(=O)/C(=C/c2ccccc2)SC1=S)NCCc1ccc(O)cc1 | ? | nt | nt | 12µM* | -2% | nt
O=C(CSc1nc2ccccc2nc1N1CCCC1)Nc1ccc(F)cc1 | ? | -65* | nt | ? | ? | nt
CNC(=S)N/N=C/c1ccc(-c2ccc(Cl)c([N+](=O)[O-])c2)o1 | ? | -29 | -14% | -26% | ? | ?
CC(C)CCNC(=O)CCC(=O)NNc1nc2ccccc2c2nc(-c3ccccc3)nn12 | -24% | 19 | 6%[46.1 µM] | 10µM* | 15% | ?
O=C(COc1ccc([N+](=O)[O-])cc1)Nc1ccncc1 | ? | -12 | ? | ? | 31%[5.75 µM] | -24%[46.1 µM]
CCOC(=O)c1sc2nc(C)n(CC(=O)Nc3cccc(Cl)c3)c(=O)c2c1C | nt | 15 | 11%[46.1 µM] | nt | nt | 27%[46.1 µM]
CC(C)CCNC(=O)c1nnc(Cc2ccc(Cl)cc2)o1 | 9% | 6 | nt | 8.3µM* | nt | nt
OC(c1ccccc1)c1nc(-c2cccs2)cs1 (stereo not drawn) | nt | 37 | nt | nt | nt | nt
SMILES | HCV inh | HCMV antiviral | LASV entry inh | Pf growth 96h | Pf growth 48h | Marburg entry inh
Cc1ccc(NNC(=O)c2cc(C(C)(C)C)nn2Cc2ccccc2)cc1 | ? | -17 | ? | ? | ? | -7%
COc1ccc(-c2cn3cccnc3n2)cc1NC(=O)c1cc(OC)c(OC)c(OC)c1 | 3% | 202 | 13% | ? | 0% | 0%[46.1 µM]
CCOc1ccc(CN(C)C(=O)CCl)cc1 | ? | -30 | ? | 12%[5.75 µM] | 6.6µM* | 11µM*
Nc1cccc2c1C(=O)N(CCOc1ccccc1F)C2=O | 0% | 83 | 2.8µM* | 314% | 206% | ?
Cc1cccc(OCC(=O)Nc2cc(S(=O)(=O)N3CCOCC3)ccc2N2CCCC2)c1C | ? | -28 | -22% | 7.4µM* | 4.1µM* | -18%
O=C(Nc1ccccc1-c1nnn(CC(=O)N2CCCc3ccccc32)n1)c1ccco1 | ? | -18 | ? | 81% | ? | ?
COc1ccccc1-c1nnc2sc(COc3ccc(Cl)cc3Cl)nn12 | ? | -15 | ? | 10µM* | ? | 17%
N#Cc1ccc(/C=N/NC(=O)CCc2ccc(S(=O)(=O)N3CCOCC3)cc2)cc1 | 11% | -17 | ? | 6.6µM* | ? | -2%
COc1ccc2c(c1)C(=O)N1[C@H]3c4cc(OC)ccc4OC[C@@H]3[C@H](c3ccccc3)[C@]1(C)C(=O)N2 | ? | -36 | nt | ? | 13µM* | nt
C[C@H](CO)N1C[C@H](C)[C@@H](CN(C)C(=O)C2CC2)OCc2cnnn2CCCC1=O | nt | 12 | nt | nt | nt | nt
Cn1c(=O)[nH]c2nnc(-c3ccc(Cl)c(Cl)c3)nc2c1=O | 18% | 25 | 10µM* | 1.7µM* | ? | ?
O=C(CCc1nnc2ccc(N3CCOCC3)nn12)Nc1ccc(F)cc1F | 19% | -15 | nt | ? | 11% | nt
COc1ccccc1NC(=O)N1CCc2[nH]c3ccc(F)cc3c2C1 | 10µM* | 3 | -18% | ? | -23% | 2%
O=C1CCC[C@H]2C[C@@H](O)CC[C@]23CCCN13 | nt | 15 | nt | nt | nt | nt
CC(c1ccc(Cl)cc1)N(CCN(C)C)c1ccccn1 (stereo not drawn) | nt | -19 | nt | nt | nt | nt
CC(=O)N1N=C(c2ccco2)CC1c1ccco1 (stereo not drawn) | -15% | -16 | -2% | -3% | -4% | 3%
Cc1nn(-c2ccccc2)c(C)c1/C=N/NC(=O)c1cc(-c2ccccc2)n[nH]1 | ? | -95* | ? | 9.3µM* | 15µM* | ?
COc1ccc(OC)c(NC(=O)CSc2ccc(-c3sc(C)nc3C)nn2)c1 | nt | 7 | ? | nt | nt | nt
COc1ccc(NC(=O)c2cncc(Br)c2)c(S(=O)(=O)N2CCOCC2)c1 | -21% | -23 | -3% | 10µM* | ? | -8%
COc1ccc(CC(=O)O/N=C(\N)Cc2cccc3ccccc23)cc1 | 9% | 42 | -19% | 12µM* | ? | 18%
O=C(CCN1C(=O)/C(=C/c2ccccc2F)SC1=S)Nc1cccnc1 | 12% | -27 | 10% | ? | 77% | -1%
COc1cc2cc(CN(CCN3CCOCC3)C(=O)Nc3ccc(F)cc3)c(=O)[nH]c2cc1OC | 21% | 54 | nt | 0% | ? | nt

Screening results from PubChem BioAssay.
